Active and inactive are the calls of the source. The rule behind the calls is not given here.

In this assay the target is Pantothenate synthetase (Mycobacterium tuberculosis (strain ATCC 25618 / H37Rv)) (UniProt P9WIL5). The experiment in a line: Coupled enzyme confirmation of inhibitors against recombinant Mtb PanC (AID 375).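 Note: 0% = full reaction with vehicle and 100% = no enzyme background.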 Conditions: coupled enzyme assay; at 10 µM, hits give high values.
Sequence of Pantothenate synthetase (Mycobacterium tuberculosis (strain ATCC 25618 / H37Rv)) (P9WIL5 whole entry, looked up): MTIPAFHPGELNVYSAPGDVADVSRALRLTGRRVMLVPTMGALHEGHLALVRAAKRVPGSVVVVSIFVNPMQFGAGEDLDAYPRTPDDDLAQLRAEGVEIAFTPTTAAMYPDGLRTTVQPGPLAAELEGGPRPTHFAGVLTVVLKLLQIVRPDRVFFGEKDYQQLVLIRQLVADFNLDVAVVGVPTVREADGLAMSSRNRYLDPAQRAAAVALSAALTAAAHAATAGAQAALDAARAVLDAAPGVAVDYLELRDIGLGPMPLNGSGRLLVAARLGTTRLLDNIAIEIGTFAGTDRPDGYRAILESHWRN
Turning to `COc1ccc(-c2nnc(SCC(=O)N3CCOCC3)o2)cc1OC`, the inhibition was 0% (inactive).
In the case of `CCSc1nc(O)c(CC)c(=O)n1C(C)CC` (stereo not drawn), the inhibition is 3% (inactive).
The same measure for `CCC(=O)Nc1ccc(F)c(Cl)c1`: 6% (inactive); for `CC1CCc2nn(CC(=O)NCCN3CCOCC3)cc2C1` (stereo not drawn): 0% (inactive); for `COc1ccc2nc(CC(C)(C)CC(=O)O)c[n+]([O-])c2c1`: 10% (inactive).
As to `O=C(CSc1oc(-c2ccco2)nc1S(=O)(=O)c1ccccc1)NCC1CCCO1` (stereo not drawn), the inhibition was 0% (inactive).
Turning to `CN1CCCC(OC(=O)COc2ccc(Br)cc2)C1` (stereo not drawn), the inhibition was 3% (inactive).
Then `CCOC(=O)C1=C(C)NC(SC(C)=O)=NC1c1ccc(OC(C)=O)c(OC)c1` (stereo not drawn), with 4% (inactive).
Then `COc1cc(NC(=O)Cc2nn(C)c(=O)c3ccccc23)cc(OC)c1`, with 0% (inactive).
With `Cn1nc(C(C)(C)C)cc1C(=O)NCc1ccc(N2CCCC2=O)cc1`, the inhibition was 0% (inactive).
Then `COc1ccc(N2C(=O)C(Cl)=C(Nc3c(C)n(C)n(-c4ccccc4)c3=O)C2=O)cc1`, with 5% (inactive); and `COC(=O)c1oc2ccc(Br)cc2c1NC(C)=O`, with 0% (inactive).
As for `CCCc1nnc(SCC(=O)N2CCOCC2)n1Cc1ccco1`, the inhibition was 0% (inactive).
The same measure for `Cc1nc(-c2cccc(N)c2)cs1`: 0% (inactive); for `CCOC(=O)c1c(NC(=O)CSc2nnc(-c3ccc(OC)cc3)o2)sc2c1CCC2`: 3% (inactive); for `O=C(Cn1ncc2c1-c1ccccc1OC2)Nc1ccc(Cl)cn1`: 6% (inactive).
The same measure for `CCOC(=O)C(C)Sc1nc2c(cnn2-c2ccc(C)cc2)c(=O)[nH]1` (stereo not drawn): 5% (inactive).
As for `O=C(CN(Cc1ccc(F)cc1)C(=O)c1ccco1)NCc1ccc(F)cc1`, the inhibition is 0% (inactive).

Source of the values: PubChem BioAssay.
